Screening results as filed in PubChem BioAssay.
Shiga inhibitor: A qHTS for Small Molecule Inhibitors of Shiga Toxin. inhibition, % at 38.7 µM. Vero cells, Shiga toxin protein synthesis inhibition reporter. actives 9.2% (n = 290,000); in the data active = inhibition mostly above about 28%, no sharp cut-off; inactive = mostly below about 43%; note: 0% is about no effect
SARS PLP yeast: qHTS of Yeast-based Assay for SARS-CoV PLP. AID 485353, 2010. actives 0.19% (n = 330,000). Potency, µM (titrated, usually from 32.9 µM), without a hit: at the top dose activity, positive = growth rescue, actives largely listed as activators. S. cerevisiae expressing SARS-CoV PLpro, growth rescue; note: potency is the fitted concentration of half-maximal effect; 0% is about no effect; nearly all actives have a fitted effect of over 55% in size
LmPK inhibitor: qHTS Assay for Inhibitors of Leishmania Mexicana Pyruvate Kinase (LmPK) | AID 1721, 2009 | Potency, µM (series often up to 57.5 µM), inactives show at the top dose activity change, negative = inhibition, hits mostly inhibitors | purified LmPK, Kinase-Glo ATP luminescence, 1 h | actives 0.37% (n = 290,000) | Q27686; active = well fitted curve in the direction sought with a large enough effect; inconclusive = small, poorly fitted or top-dose-only effect, or another doubt; inactive = no such curve, though single readings can be large; an effect the other way counts as inactive or inconclusive; note: potency is the fitted concentration of half-maximal effect; % is set by controls: 0 for no effect and ±100 for the full control effect
Target sequence (Q27686 whole entry, looked up): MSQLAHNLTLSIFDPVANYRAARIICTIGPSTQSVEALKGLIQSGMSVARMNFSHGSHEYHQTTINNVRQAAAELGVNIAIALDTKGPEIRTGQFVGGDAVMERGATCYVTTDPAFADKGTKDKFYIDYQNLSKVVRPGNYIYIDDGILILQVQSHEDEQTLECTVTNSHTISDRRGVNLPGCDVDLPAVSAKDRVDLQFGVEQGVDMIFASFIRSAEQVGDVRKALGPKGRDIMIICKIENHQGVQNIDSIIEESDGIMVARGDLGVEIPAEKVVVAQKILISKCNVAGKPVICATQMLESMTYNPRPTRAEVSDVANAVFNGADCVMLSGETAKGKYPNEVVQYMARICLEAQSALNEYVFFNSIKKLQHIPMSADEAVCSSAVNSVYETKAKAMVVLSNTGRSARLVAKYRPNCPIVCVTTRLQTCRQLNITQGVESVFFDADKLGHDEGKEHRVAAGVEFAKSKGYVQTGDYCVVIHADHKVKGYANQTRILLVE
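Pyruvate kinase activity monitored as ATP production (luciferase luminescence). Conditions: 0.1 nM enzyme, 0.5 mM PEP, 0.1 mM ADP, 1 h, RT; normalized against uninhibited and no-enzyme wells.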
Cycloheximide cs: Cycloheximide Counterscreen for Small Molecule Inhibitors of Shiga Toxin. cell reporter, cycloheximide protein synthesis inhibition counterscreen. actives 12% (n = 300,000). max response, %. AID 2314, 2010; in the data active = max response mostly above about 13%, no sharp cut-off; inactive = mostly below about 14%; note: read at 38.3 µM for the half of the compounds with a filed dose; 0% is about no effect
TbPYK inhibitor: qHTS of Trypanosoma Brucei Inhibitors. AID 624173, 2012. Potency, µM (top dose mostly 76.8 µM), for inactives: top-dose activity, negative = inhibition, actives largely listed as inhibitors. TbPYK enzyme, Kinase-Glo Plus ATP luminescence, 45 min. actives 0.12% (n = 410,000); active = well fitted curve in the direction sought with a large enough effect; inconclusive = small, poorly fitted or top-dose-only effect, or another doubt; inactive = no such curve, though single readings can be large; an effect the other way counts as inactive or inconclusive; note: potency is the fitted concentration of half-maximal effect; % is set by controls: 0 for no effect and ±100 for the full control effect; nearly all actives have a fitted effect of over 50% in size
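Activity of T. brucei pyruvate kinase was followed by Kinase-Glo Plus luminescence after the enzyme reacted 45 min at room temperature with 130 uM ADP (final) and substrate. Test compounds were added before ADP at multiple concentrations.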
NS1 inh: qHTS Assay for Inhibitors of Influenza NS1 Protein Function. AID 2326, 2010. actives 0.4% (n = 270,000). Potency, µM (series often up to 46.1 µM), inactives show at the top dose activity, positive = more growth; note: potency is the fitted concentration of half-maximal effect; actives are rising curves; nearly all actives have a fitted effect of over 50% in size
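OD600 was taken as the measure of yeast growth restored by compound in an NS1-expressing S. cerevisiae strain. Cells had been washed out of glucose medium and diluted 1:100 into galactose -URA medium, pH 6.0.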
Active calls of the source: *; i = inactive; ? = inconclusive; nt = no result shown; + = active, no number; [ ] = another dose, or the depositor's remark. The full list was thinned out, with hits kept by preference. Unless noted, calls come from the whole dose curve.

SMILES | Shiga inhibitor | SARS PLP yeast | LmPK inhibitor | Cycloheximide cs | TbPYK inhibitor | NS1 inh
CCN(C(=O)COC(=O)c1ccc(C=O)cc1)c1c(N)n(Cc2ccccc2)c(=O)[nH]c1=O | nt | 5% | nt | nt | -3% | nt
O=C1CC(c2ccco2)CC2=C1C(c1ccc(O)cc1)n1nc(C(F)(F)F)nc1N2 (centres undefined) | 4 | nt | nt | -4 | nt | nt
O=C(O)CC(C(=O)O)n1nc(-c2ccccc2)cc1-c1ccccc1 (centres undefined) | 73 | 1% | 12% | 39* | 3% | -29%
CCN(Cc1ccncc1)C(=O)c1cccc(S(=O)(=O)N2CCCCC2)c1 | nt | -1% | nt | nt | -24% | nt
Cc1nc2c3cccnc3nn2c(C)c1CCC(=O)NCc1ccccc1Cl | nt | nt | nt | nt | 2% | nt
N#C/C(=C/c1cn(-c2ccccc2)nc1-c1cccc(S(=O)(=O)N2CCOCC2)c1)C(=O)NCc1ccco1 | -2 | 11% | 3% | -3 | -12% | 2%
CNc1nnc(SCC(=O)c2cc(C)n(C3CC3)c2C)s1 | nt | -11% | nt | nt | -17% | nt
Cc1ccccc1OCC(=O)OCC(=O)c1ccc[nH]1 | nt | 0% | nt | nt | -8% | nt
CC(C)c1nnc(NC(=O)c2ccc(S(=O)(=O)N3CCOCC3)cc2)s1 | -15 | -9% | 1% | -1 | -2% | -10%
CCOC(=O)CC(=O)CSc1nc(-c2cccnc2)cc(C)c1C#N | -18 | -2% | -5% | -2 | -24% | ?
CC(=O)c1sc2c(c1C)c(=O)n(-c1ccc(Cl)cc1)c(=O)n2Cc1ccc(Cl)cc1 | nt | nt | nt | nt | 0% | nt
CC[n+]1ccc(/C=C/c2ccc(N(C)C)cc2)c2ccccc21 | -24 | -5% | 16µM* | -5 | ? | -70%
Cc1ccc(NC(=O)Nc2nnc(N(C)Cc3ccccc3)s2)cc1 | nt | nt | nt | nt | -3% | nt
CC(C)c1ccc(-n2nc3ccc(N)cc3n2)cc1 | 77* | -2% | -22% | 68* | -1% | 2%
CC1Oc2ccccc2C(=O)N(CC(=O)c2ccc3c(c2)OCCO3)C1=O (centres undefined) | 72* | -4% | 9% | 30* | -6% | 9%
c1cncc(-c2noc(C34CC5CC(CC(C5)C3)C4)n2)c1 | 36* | 0% | -6% | 22* | 3% | -32%
COc1ccc2[nH]c3c(=O)n(CCCCC(=O)NCCN4CCCC4)c(=S)[nH]c3c2c1 | -7 | -3% | 7.1µM* | -5 | 6.3µM* | 0%
Cc1ccc(-c2nc3cc(NS(=O)(=O)c4ccc(C)cc4)ccc3o2)cc1 | 13 | -23% | 5% | 8 | -17% | -48%
Cc1ccc(SCCSc2nc(C)cc(=O)[nH]2)cc1 | nt | -1% | 3% | 40* | -3% | 4%
COc1ccc(-c2nnc3n2N=C(c2cc(OC)ccc2OC)CS3)c(OC)c1 | -7 | nt | nt | 5 | nt | nt
Cc1ccc(NC(=O)CSCc2cc(=O)n3ccsc3n2)c(C)c1 | -11 | 3% | -5% | -2 | 3% | -4%
C=CCSc1nc2ccccc2n1S(=O)(=O)c1ccc(C)cc1 | 19 | -20% | -2% | 21* | 0% | -8%
CC(=O)c1ccc(NS(=O)(=O)c2ccc(N/C=C/C(=O)c3ccc(F)cc3)cc2)cc1 | 81* | 0% | 4% | 53* | -14% | -41%
C=CCN1c2ccccc2[C@]23C[C@@H](C(=O)OC)N(S(=O)(=O)c4ccc(C(F)(F)F)cc4)C2=NC(C(=O)OC)=C(C(=O)OC)[C@H]13 | nt | nt | 4%[11.5 µM] | nt | nt | nt
Cc1ccc(OCC(=O)Nc2ccccc2-c2ccccc2)cc1 | 83 | 5% | 2% | 56 | 3% | -19%
SMILES | Shiga inhibitor | SARS PLP yeast | LmPK inhibitor | Cycloheximide cs | TbPYK inhibitor | NS1 inh
Cc1ccc(/C(N)=N/OC(=O)C23CC4CC(CC(C4)C2)C3)cc1 | 101* | -6% | 4% | 23* | 3% | -40%
Cc1ccc2nc(-c3ccc(NC(=O)COC(=O)c4ccc(Br)o4)cc3)sc2c1 | 81* | -10% | 2% | 27* | -6% | 7%
Cc1ccccc1Nc1nc(N)nc(CSc2nc3ccccc3c(=O)n2CCCO)n1 | 22 | 2% | -5% | -2 | ? | -6%
COc1ccccc1CNC(=O)C1CCCN(S(=O)(=O)c2ccc3c(c2)oc(=O)n3C)C1 (centres undefined) | nt | nt | nt | nt | 0% | nt
CC(=O)Nc1ccc(NC(=O)COC(=O)c2ccco2)cc1 | 13 | -3% | 7% | 11 | 0% | -2%
Cc1[nH]c2ccc(C(=O)Nc3ccc(F)cc3)cc2c1C | nt | nt | nt | nt | -14%[15.4 µM] | nt
Cc1cc(C)nc(SCc2csc(-c3ccccc3)n2)n1 | 85* | -31% | -5% | 61* | -7% | -13%
O=C(C1CCN(S(=O)(=O)c2cccs2)CC1)N1CCCCC1 | 37* | 0% | -8% | 35* | 1% | -50%
CCN(CC(=O)NCc1ccc(F)cc1)C(=O)Cc1ccc(OC)cc1 | 40 | 0% | -5% | -4 | 0% | 21%
O=c1cc(N=Nc2ccc(O)cc2)[nH]c(=O)[nH]1 | nt | nt | nt | nt | nt | 0%
O=c1c(-c2ccc(O)cc2)coc2cc(O[C@@H]3O[C@H](CO)[C@@H](O)[C@H](O)[C@H]3O)cc(O)c12 | 61* | nt | nt | 27* | nt | nt
O=C1CSC2(C(=O)N(Cc3ccccc3)c3ccccc32)N1c1ccc(Cl)cc1 (centres undefined) | nt | nt | nt | nt | -9% | nt
Cc1ccc(S(=O)(=O)NCCC(=O)N2CCC(C)CC2)cc1 | nt | 7% | nt | nt | -1% | nt
O=C(Nc1ccc(CN2CCCCC2)cc1)c1cccc(Br)c1 | 42* | -1% | 13% | 21* | -3% | -3%
OCC1CCCN(C(=S)Nc2ccc(Oc3ccccc3)cc2)C1 (centres undefined) | 80* | -2% | 1% | 43* | -16% | 1%
O=C(CSCc1ccccc1F)NCc1ccc(F)cc1 | 55 | -2% | 1%[11.5 µM] | 43* | 0% | nt
O=c1c(C=NCCCO)c(-c2ccccc2)[nH]n1-c1nc2ccccc2s1 | 39* | -1% | 7% | 28* | -2% | -9%
Cc1noc(C)c1COC(=O)c1ccc(F)c(S(=O)(=O)N2CCOCC2)c1 | nt | 2% | nt | nt | 2% | nt
O=C(Nc1ccc(/C=C/c2nc3ccccc3o2)cc1)c1c(F)cccc1F | + | -1% | 4% | 28* | -9% | 7%
Cc1c(Cl)c(C(=O)NNC(=S)Nc2ccccc2)nn1C | 64* | -4% | 6% | 31* | -25% | -16%
Cc1ccc2c(c1)sc1nc(=O)n(-c3cccc(Cl)c3)c(=O)n12 | 29 | -3% | 2% | 19* | -8% | -7%
O=C(CCS(=O)(=O)c1cc2c3c(c1)CCN3C(=O)CC2)NCc1ccc(F)cc1 | nt | nt | nt | nt | -3% | nt
C[C@H]1CN([C@@H](C)CO)C(=O)CCCn2nncc2CO[C@H]1CN(C)C(=O)Nc1ccnc(N2CCOCC2)c1 | nt | nt | nt | nt | -7% | nt
Cc1cc(NC(=O)CSc2ccccc2)no1 | 43 | -4% | 0% | -1 | -7% | ?
Nc1nnc(-c2cccnc2)s1 | -6 | 4% | 3% | 1 | 4% | 1%
C=C(C(=O)c1ccccc1)C(C)C(=C)C(=O)c1ccccc1 | 17 | -31% | -3% | 38* | -6% | -14%
COc1cc(/C=C/c2noc(-c3ccccc3O)n2)ccc1OC(C)=O | 42* | -1% | -2% | 15* | 3% | -3%
